In PubChem BioAssay (EPA / NIEHS):
More than one record can exist for a structure, and the calls need not agree. Active and inactive are the calls of the source. The calls were made as follows: active = hit-call score of the fitted dose curve at least 0.9, where 1 is the maximum; inactive = score below 0.9.

Assays:
[1] = read-out: Interleukin-1 alpha (IL1a), IL1A (gene 3552); test: BSK_KF3CT_IL1a: BioMAP Diversity Plus: KF3CT Assay for Interleukin-1 alpha (IL1a) Biomarker Activity (AID 2283070); settings: primary human keratinocytes with fibroblasts; actives raise or lower the signal
Procedure, shortened: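 Human keratinocyte plus foreskin fibroblast primary co-culture, sampled 24 h after chemical dosing. IL-1a measured by ELISA; responses fitted bidirectionally against DMSO baseline (negative control), so gain or loss of signal both count.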

[2] = read-out: TIMP metallopeptidase inhibitor 2 (TIMP2), TIMP2 (gene 7077); test: BSK_KF3CT_TIMP2: BioMAP Diversity Plus: KF3CT Assay for TIMP metallopeptidase inhibitor 2 (TIMP2) Biomarker Activity (AID 2283071); settings: primary human keratinocytes with fibroblasts; actives raise or lower the signal
Procedure, shortened: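 Human primary keratinocyte/foreskin fibroblast co-culture dosed with chemical and sampled at 24 h. TIMP-2 levels quantified by ELISA; bidirectional fitting against DMSO negative control as baseline.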

[3] = read-out: Transforming growth factor beta 1 (TGFb1), TGFB1 (gene 7040); test: BSK_KF3CT_TGFb1: BioMAP Diversity Plus: KF3CT Assay for Transforming growth factor beta 1 (TGFb1) Biomarker Activity (AID 2283072); settings: primary human keratinocytes with fibroblasts; actives raise or lower the signal
Procedure, shortened: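 Human keratinocyte plus foreskin fibroblast primary co-culture, dosed with chemical for 24 h. TGF-b1 quantified by ELISA. Activity fitted bidirectionally against DMSO negative control as baseline.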

[4] = read-out: C-C motif chemokine 2 (Homo sapiens) (UniProt P13500); test: BSK_KF3CT_MCP1: BioMAP Diversity Plus: KF3CT Assay for Monocyte Chemoattractant Protein 1 (MCP1/CCL2) Biomarker Activity (AID 2283073); settings: primary human keratinocytes with fibroblasts; actives raise or lower the signal
Procedure, shortened: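 Human keratinocyte–foreskin fibroblast co-culture; MCP-1 measured by ELISA 24 h after dosing. Bidirectional fit vs DMSO; cytotoxicity tracked by SRB total protein in parallel cultures.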

[5] = read-out: Matrix Metallopeptidase 9 (MMP9), MMP9 (gene 4318); test: BSK_KF3CT_MMP9: BioMAP Diversity Plus: KF3CT Assay for Matrix Metallopeptidase 9 (MMP9) Biomarker Activity (AID 2283074); settings: primary human keratinocytes with fibroblasts; actives raise or lower the signal
Procedure, shortened: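 Keratinocyte plus foreskin fibroblast human primary skin co-culture was dosed with chemical and MMP-9 was quantified by ELISA 24 h later. Bidirectional curve fitting used DMSO as negative control and activity baseline.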

[6] = read-out: urokinase plasminogen activator (uPA), PLAU (gene 5328); test: BSK_KF3CT_uPA: BioMAP Diversity Plus: KF3CT Assay for urokinase plasminogen activator (uPA) Biomarker Activity (AID 2283075); settings: primary human keratinocytes with fibroblasts; actives raise or lower the signal
Procedure, shortened: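 Human keratinocyte plus foreskin fibroblast primary co-culture exposed to chemical for 24 h. uPA levels were quantified by ELISA, and activity was fitted bidirectionally against a DMSO negative-control baseline.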

CD40, CD40 (gene 958) [7] = test: BSK_LPS_CD40: BioMAP Diversity Plus: LPS Assay for CD40 Biomarker Activity (AID 2283076); settings: primary human HUVEC with PBMC; actives raise or lower the signal
Procedure, shortened: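 HUVEC plus PBMC co-culture stimulated with LPS; CD40 quantified by ELISA 24 h after compound dosing. Fitting was bidirectional relative to DMSO. SRB staining of parallel cultures flagged overt cytotoxicity.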

[8] = read-out: E-selectin (Homo sapiens) (UniProt P16581); test: BSK_LPS_Eselectin: BioMAP Diversity Plus: LPS Assay for Eselectin Biomarker Activity (AID 2283077); settings: primary human HUVEC with PBMC; actives raise or lower the signal
Procedure, shortened: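 Human umbilical vein endothelial cells co-cultured with PBMC under LPS stimulation; cell-surface E-selectin measured by ELISA 24 h after dosing. Change in either direction versus DMSO, with SRB total-protein staining in parallel cultures for cytotoxicity.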

[9] = read-out: Interleukin-8 (IL8), CXCL8 (gene 3576); test: BSK_LPS_IL8: BioMAP Diversity Plus: LPS Assay for Interleukin-8 (IL8) Biomarker Activity (AID 2283078); settings: primary human HUVEC with PBMC; actives raise or lower the signal
Procedure, shortened: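 Human umbilical vein endothelial cells co-cultured with PBMC, LPS-stimulated, exposed to compound for 24 h. IL-8 quantified by ELISA; fitted in both directions against DMSO, with SRB total-protein staining of parallel cultures for cytotoxicity.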

[10] = BSK_LPS_SRB: Viability Assessment in the BioMAP Diversity Plus: LPS Assay (AID 2283079); settings: primary human HUVEC with PBMC;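 also: total protein by sulforhodamine B absorbance as a cytotoxicity measure; measured one day after compound addition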
Procedure, shortened: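 Co-culture of human umbilical vein endothelial cells and PBMC, read 24 h after dosing. Total protein by 0.1% SRB staining after 10% TCA fixation, absorbance at 560 nm; bidirectional fit against DMSO.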

[11] = read-out: Interleukin-1 alpha (IL1a), IL1A (gene 3552); test: BSK_LPS_IL1a: BioMAP Diversity Plus: LPS Assay for Interleukin-1 alpha (IL1a) Biomarker Activity (AID 2283080); settings: primary human HUVEC with PBMC; actives raise or lower the signal
Procedure, shortened: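 Human umbilical vein endothelial cells co-cultured with PBMC and stimulated with LPS; IL-1a measured by ELISA 24 h after dosing. Bidirectional fitting against DMSO; cytotoxicity checked by SRB staining in parallel cultures.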

[12] = read-out: Monocyte Chemoattractant Protein-1 (MCP1), CCL2 (gene 6347); test: BSK_LPS_MCP1: BioMAP Diversity Plus: LPS Assay for Monocyte Chemoattractant Protein-1 (MCP1) Biomarker Activity (AID 2283081); settings: primary human HUVEC with PBMC; actives raise or lower the signal
Procedure, shortened: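 Human umbilical vein endothelial cells co-cultured with PBMC, LPS-stimulated; secreted MCP-1 measured by ELISA 24 h after compound addition. Bidirectional curve fitting against DMSO baseline; SRB total-protein staining in parallel cultures for cytotoxicity.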

[13] = BSK_LPS_PGE2: BioMAP Diversity Plus: LPS Assay for Prostaglandin E2 (PGE2) Biomarker Activity (AID 2283082); settings: primary human HUVEC with PBMC; actives raise or lower the signal
Procedure, shortened: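 HUVEC plus PBMC co-culture stimulated with LPS; secreted PGE2 quantified by ELISA 24 h after chemical dosing. Activity fitted bidirectionally against DMSO as negative control and baseline; parallel SRB total-protein staining served as cytotoxicity check.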

[14] = read-out: Macrophage colony-stimulating factor (MCSF), CSF1 (gene 1435); test: BSK_LPS_MCSF: BioMAP Diversity Plus: LPS Assay for Macrophage colony-stimulating factor (MCSF) Biomarker Activity (AID 2283083); settings: primary human HUVEC with PBMC; actives raise or lower the signal
Procedure, shortened: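 HUVEC–PBMC co-culture, M-CSF measured by ELISA 24 h after chemical dosing. Fitted in both directions relative to DMSO as negative control; overt cytotoxicity assessed by SRB total-protein staining in parallel cultures.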

[15] = read-out: Tumor necrosis factor (Homo sapiens) (UniProt P01375); test: BSK_LPS_TNFa: BioMAP Diversity Plus: LPS Assay for Tumour Necrosis Factor alpha (TNFa) Biomarker Activity (AID 2283085); settings: primary human HUVEC with PBMC; actives raise or lower the signal;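 as to AC50: TNFa protein level quantified by ELISA in the co-culture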
Procedure, shortened: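 Human umbilical vein endothelial cells co-cultured with PBMC were exposed to test chemical and TNFa measured by ELISA 24 h after dosing. Bidirectional curve fitting was done relative to DMSO as negative control and baseline.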

[16] = read-out: Vascular cell adhesion molecule 1 (VCAM1), VCAM1 (gene 7412); test: BSK_LPS_VCAM1: BioMAP Diversity Plus: LPS Assay for Vascular cell adhesion molecule 1 (VCAM1) Biomarker Activity (AID 2283086); settings: primary human HUVEC with PBMC; actives raise or lower the signal
Procedure, shortened: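 Human umbilical vein endothelial cells co-cultured with peripheral blood mononuclear cells under LPS stimulation were exposed to test chemical for 24 h. VCAM-1 levels were then measured by ELISA, with bidirectional curve fitting relative to DMSO as negative control and baseline.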

CD38, CD38 (gene 952) = test: BSK_SAg_CD38: BioMAP Diversity Plus: SAg Assay for CD38 Biomarker Activity (AID 2283087); settings: primary human HUVEC with PBMC; actives raise or lower the signal
Procedure, shortened: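 Fluorescence ELISA of cell-surface CD38 served as the read-out, with either increase or decrease fitted against DMSO controls. Cells were a human umbilical vein endothelium plus PBMC co-culture under SEB/TSST-1 stimulation, measured 24 h after dosing.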

CD40, CD40 (gene 958) [17] = test: BSK_SAg_CD40: BioMAP Diversity Plus: SAg Assay for CD40 Biomarker Activity (AID 2283088); settings: primary human HUVEC with PBMC; actives raise or lower the signal
Procedure, shortened: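 HUVEC plus PBMC co-culture, superantigen-activated, with CD40 read by ELISA 24 h after dosing. Curves fitted in both directions against DMSO. Overt cytotoxicity checked by parallel SRB total-protein staining.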

CD69, CD69 (gene 969) = test: BSK_SAg_CD69: BioMAP Diversity Plus: SAg Assay for CD69 Biomarker Activity (AID 2283089); settings: primary human HUVEC with PBMC; actives raise or lower the signal
Procedure, shortened: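 ELISA, fluorescence read-out: CD69 on human umbilical vein endothelial cell + PBMC co-culture, 24 h post-dosing. Gain or loss of signal fitted bidirectionally against DMSO baseline.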

[18] = read-out: Tissue Factor, F3 (gene 2152); test: BSK_LPS_TissueFactor: BioMAP Diversity Plus: LPS Assay for Tissue Factor Biomarker Activity (AID 2283084); settings: primary human HUVEC with PBMC; actives raise or lower the signal
Procedure, shortened: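 Human umbilical vein endothelial cells co-cultured with PBMC were dosed with compound. Cell-surface CD142 was measured by ELISA 24 h later. Activity was fitted bidirectionally against DMSO, with SRB total-protein staining in parallel cultures for cytotoxicity.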

Measured: AC50

Sequence of Tumor necrosis factor (Homo sapiens) (P01375 whole entry, looked up): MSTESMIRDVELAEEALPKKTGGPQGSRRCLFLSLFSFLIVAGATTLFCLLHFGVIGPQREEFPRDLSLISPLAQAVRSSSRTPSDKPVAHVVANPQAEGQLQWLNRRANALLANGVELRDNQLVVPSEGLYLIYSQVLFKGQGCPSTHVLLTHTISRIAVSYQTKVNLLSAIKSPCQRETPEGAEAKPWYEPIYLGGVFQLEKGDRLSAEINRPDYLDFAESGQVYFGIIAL
Sequence of E-selectin (Homo sapiens) (P16581 whole entry, looked up): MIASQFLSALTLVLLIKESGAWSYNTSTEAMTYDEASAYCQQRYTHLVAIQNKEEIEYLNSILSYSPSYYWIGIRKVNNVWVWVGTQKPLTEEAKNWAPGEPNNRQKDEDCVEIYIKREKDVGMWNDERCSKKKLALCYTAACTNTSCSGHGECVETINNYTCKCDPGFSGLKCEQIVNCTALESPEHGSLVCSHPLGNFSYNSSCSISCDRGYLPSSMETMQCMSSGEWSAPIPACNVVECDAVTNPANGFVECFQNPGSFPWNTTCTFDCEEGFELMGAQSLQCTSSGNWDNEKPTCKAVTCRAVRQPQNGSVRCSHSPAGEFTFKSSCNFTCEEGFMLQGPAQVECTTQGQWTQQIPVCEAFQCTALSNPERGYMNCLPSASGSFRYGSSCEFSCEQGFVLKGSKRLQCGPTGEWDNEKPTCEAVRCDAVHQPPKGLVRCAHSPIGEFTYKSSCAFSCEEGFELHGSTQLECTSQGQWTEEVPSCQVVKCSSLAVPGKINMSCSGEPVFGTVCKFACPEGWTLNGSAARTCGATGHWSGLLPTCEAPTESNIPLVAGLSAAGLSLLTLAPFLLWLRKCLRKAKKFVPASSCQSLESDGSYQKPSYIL

CC1(C)C(=O)N(Cl)C(=O)N1Cl
not listed: [18]
inactive: all other assays above

C[C@@H](Oc1ccc(CNC(=O)c2cccnc2Oc2ccc3c(c2)OCO3)c(F)c1)C(=O)O
active: [15] 2.29 µM
inactive: all other assays above

S=P(N1CC1)(N1CC1)N1CC1
inactive: all assays above

CCCCOC(=O)c1ccccc1
not listed: [18]
inactive: all other assays above

OCCC(F)(F)C(F)(F)C(F)(F)C(F)(F)F
inactive: [1] | [2] | [4] | [5] | [6] | CD40, CD40 (gene 958) [7] | [8] | [9] | [10] | [11] | [12] | [13] | [14] | [18] | [15] | [16] | CD38, CD38 (gene 952) | CD40, CD40 (gene 958) [17] | CD69, CD69 (gene 969)
active: [1] 8.32 µM | CD38, CD38 (gene 952) 0.234 µM

Cn1cc[nH]c1=S
not listed: [18]
inactive: all other assays above

CCCCC(CC)C(=O)OCCOCCOCCOC(=O)C(CC)CCCC (stereo not drawn)
active: [9] 15.7 µM
inactive: all other assays above
